HPGD inh = qHTS Assay for Inhibitors of HPGD (15-Hydroxyprostaglandin Dehydrogenase) | purified HPGD, NADH fluorescence kinetic, PGE2 substrate | AID 894, 2007 | 4.3% of 150,000 active | 15-hydroxyprostaglandin dehydrogenase [NAD(+)] (Homo sapiens), P15428 | Potency, µM, for inactives: at the highest dose activity change, negative = inhibition, hits mostly inhibitors; note: potency is the fitted concentration of half-maximal effect
Target sequence (P15428 whole entry, looked up): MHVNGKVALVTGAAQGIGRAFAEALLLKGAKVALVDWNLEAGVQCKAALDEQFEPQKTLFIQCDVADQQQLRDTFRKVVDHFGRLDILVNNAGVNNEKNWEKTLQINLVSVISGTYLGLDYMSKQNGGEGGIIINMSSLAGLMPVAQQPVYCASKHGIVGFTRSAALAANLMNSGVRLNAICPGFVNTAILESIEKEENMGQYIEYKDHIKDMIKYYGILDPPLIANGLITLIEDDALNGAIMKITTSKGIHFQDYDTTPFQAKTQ
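20 nM HPGD preincubated 15 min at room temperature with compound in 50 mM Tris-HCl pH 8, 0.01% Tween 20. Started with 1 mM NAD+ and 30 uM prostaglandin E2; NADH fluorescence (360/450 nm) read 5 times over 30-s intervals, last minus first.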
PNC inhibitor = High Content Assay for Compounds that inhibit the Assembly of the Perinucleolar Compartment | AID 2417, 2010 | PC3M PTB-GFP, PNC prevalence imaging, 16 h; hits give low values | activity change (PNC), negative = inhibition, % at 10 µM | 3.1% of 140,000 active;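 active = readout at or below -70, meaning at least 70% loss of cells showing the perinucleolar compartment, a nuclear body marking cancer cells; inconclusive = readout between -30 and a set limit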;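 note: plate controls were DMSO wells for no effect and camptothecin positive control wells for full effect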
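Read-out is percentage of cells bearing a perinucleolar compartment, from automated 20x imaging of fixed, Hoechst-stained PC3M PTB-GFP cells. Cells were seeded 4 h, then exposed 16 h to compound (23 nl of library stock) in duplicate plates.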
ALDH1A1 block = qHTS Assay for Inhibitors of Aldehyde Dehydrogenase 1 (ALDH1A1) | Aldehyde dehydrogenase 1A1 (Homo sapiens), P00352 | Purified ALDH1A1, NADH fluorescence, propionaldehyde substrate | Potency, µM (series often up to 75.3 µM), for inactives: at the top dose activity, negative = inhibition, usual class: inhibitors | 7.3% of 220,000 active | AID 1030, 2008;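 note: potency is the fitted concentration of half-maximal effect; plate controls were no enzyme wells and a reference inhibitor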
IMPase Li inh = qHTS Assay for Identifying the Cell-Membrane Permeable IMPase Inhibitors: Potentiation with Lithium | CHO-M1 cells, IP1 TR-FRET (IP-One), carbachol + lithium | Potency, µM (highest dose often 59.4 µM), for inactives: at the highest dose activity, negative = IMPase inhibition, usual class: inhibitors | 0.35% of 210,000 active | AID 1457, 2008; active = well fitted inhibition curve with a large enough effect; inconclusive = small, poorly fitted or top-dose-only effect; inactive = no such curve, though single readings can be large or run the other way;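 note: IP1 builds up when IMPase is blocked and the TR-FRET signal falls; potency is the fitted concentration of half-maximal effect; plate controls were basal vehicle for no effect and high inhibitor control for full effect; nearly all actives have a fitted effect of over 50% in size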
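IP1 accumulation measured by competitive TR-FRET in lysed CHO-M1 cells after 30 min compound exposure at 37C, with a small lithium addition to potentiate weak responses. Hill-equation AC50 from ratio and donor-channel data.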
IMPase cell inh = qHTS Assay for Identifying the Cell-Membrane Permeable IMPase Inhibitors; CHO-M1 cells, IP1 accumulation, HTRF TR-FRET ratio; 120,000 tested, under 10 active; inhibition (IP1 accumulation), % at 46.1 µM; active = well fitted curve in the direction sought with a large enough effect in the signal ratio, not every such curve was filed as active; inconclusive = small, poorly fitted or top-dose-only effect, or a change in a side signal; inactive = no such curve, though single readings can be large or run the other way; the % refers to the signal ratio;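 note: cells stimulated with carbachol in lithium chloride buffer; plate controls were DMSO basal wells for no effect and reference inhibitor wells for full effect; higher means more IMPase inhibition seen as more IP1 and lower FRET ratio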
Target sequence (P97697 whole entry, looked up): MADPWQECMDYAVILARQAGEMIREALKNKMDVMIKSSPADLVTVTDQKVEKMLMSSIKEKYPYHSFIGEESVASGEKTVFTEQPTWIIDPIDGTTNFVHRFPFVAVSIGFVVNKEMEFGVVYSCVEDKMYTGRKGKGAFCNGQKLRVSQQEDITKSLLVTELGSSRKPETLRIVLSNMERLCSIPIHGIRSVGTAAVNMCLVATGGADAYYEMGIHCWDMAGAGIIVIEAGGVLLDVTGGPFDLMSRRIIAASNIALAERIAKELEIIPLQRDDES
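Elevated IP1 in lysates lowers TR-FRET signal (665/620 ratio and 620 channel reported). Cells were CHO-M1, given carbachol (50 uM as added) plus 50mM LiCl, pH 7.4, 30 min, 37C; compounds titrated up to 46 uM; AC50 by Hill equation.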
The depositor's hits bear a star; ? = inconclusive; . = no result given; [ ] = another dose, or the depositor's remark. Shown are actives, neighbours in structure and some others; about 11% of the full set was active somewhere. Unless noted, calls come from the whole dose curve; as a rule, active = well fitted inhibition curve with a large enough effect (not every such curve was filed as active); inconclusive = small, poorly fitted or top-dose-only effect, or another doubt; inactive = no such curve, though single readings can be large or run the other way. Unless noted, % is set by controls: 0 for no effect and ±100 for the full control effect.

SMILES	HPGD inh	PNC inhibitor	ALDH1A1 block	IMPase Li inh	IMPase cell inh
COc1cccc(N2CCN(Cc3nnnn3C3CCCCC3)CC2)c1	.	.	-14.7%	6.6%	.
Brc1ccc(OCc2ccccc2)c(CNCc2ccncc2)c1	-6.0%	-108.8*	2µM*	15.8%[38.3 µM]	10.7
CC(C)(C)c1ccc(S(=O)(=O)/C=C/C#N)cc1	10µM*	.	0.112µM*	17.2%	.
COc1cc(NC(=S)NC(=O)c2cc(C)cc(C)c2)ccc1NC(=O)c1cccs1	-17.5%	12.5	14.1µM*	9.5%	?
CCOC(=O)c1cccc(NC(=O)CCS(=O)(=O)c2cccc3nsnc23)c1	?	?	22.4µM*	36.0%[38.3 µM]	8.3
CC(C)(C)c1nc(SCC(=O)Nc2nc3c(s2)CCCC3)c2ccccc2n1	-7.9%	-94.8*	3.7%	24.6%[38.3 µM]	11.9
COc1ccc2nc(SCC(=O)NN)cc(C)c2c1	-19.3%	22.8	12.6µM*	-3.5%[38.3 µM]	-5.7
CC1=NN(c2ccc(S(=O)(=O)O)cc2Cl)C(=O)C1	.	.	11.2µM*	8.0%	.
COc1ccc(NC(=O)/C(=C/c2ccc(OC(C)=O)c(OC)c2)NC(C)=O)cc1	-14.2%	49.9	3.98µM*	6.5%	.
O=C(NCCN=C1NS(=O)(=O)c2ccccc21)c1ccncc1	-2.8%	28.7	3.4%	39.4%[38.3 µM]	2.3
COc1ccc(/C(C#N)=C/c2c(-c3ccc(Cl)cc3)nc3c(C)cccn23)cc1	-15.2%	4.5	9.6%	18.8%[38.3 µM]	2.4
O=C(N1CCCCCC1)N1CCN(S(=O)(=O)c2ccccc2)CC1	-5.9%	19.6	6.31µM*	1.4%[38.3 µM]	13.7
O=C(N1CCOCC1)C(F)(F)C(F)(F)C(F)(F)C(F)(F)C(=O)N1CCOCC1	2.3%	32.7	6.5%	-12.9%[38.3 µM]	-3.5
O=C(NNS(=O)(=O)c1ccccc1)C1CCN(S(=O)(=O)c2ccccc2)CC1	-5.0%	11.3	?	-13.3%[38.3 µM]	0.5
CC(C)CC(N=Cc1c(O)c2ccccc2oc1=O)C(=O)O (stereo not given)	.	.	14.1µM*	-13.1%	.
N/C(Cc1cccc2ccccc12)=N\OC(=O)c1ccc(Br)o1	.	.	10µM*	10.9%	.
Cc1onc(-c2ccccc2Cl)c1C(=O)NC(=S)Nc1ccccc1F	.	.	3.16µM*	-0.9%	.
OCCN1CCN(C(=S)c2ccc(Br)cc2)CC1	-9.0%	45.8	6.2%	6.3%[38.3 µM]	0.1
CS(=O)(=O)N(CC(=O)NC1CCCC1)C1CCCCC1	.	.	6.5%	.	.
Cc1cc(-c2csc(N)n2)c(C)n1CCc1ccccc1	-3.5%	-107.7*	?	36.2%[38.3 µM]	8.6
Cc1noc(C)c1CSc1nnc(-c2ccccc2)n1Cc1ccco1	-10.9%	19.3	-3.2%	5.4%[38.3 µM]	0.4
Cc1cccc(OCC(=O)Nc2ccc(S(=O)(=O)Nc3onc(C)c3C)cc2)c1C	.	.	.	.	-2.4
COc1ccc(OCCC(=O)Nc2nccs2)cc1	.	.	5.8%	7.4%	.
CON	-4.6%	.	-2.6%	1.1%	.
CCc1ccc(OCCCC(=O)Nc2nccs2)cc1	.	.	-10.8%	5.9%	.
SMILES	HPGD inh	PNC inhibitor	ALDH1A1 block	IMPase Li inh	IMPase cell inh
CCNC(=S)N/N=C/c1ccc(OCc2ccc(C(=O)OC)cc2)cc1	-22.4%	-7.4	-3.4%	-6.8%	.
CCCCOc1ccc(C(=O)NC(=S)Nc2ccc(CN3CCOCC3)cc2)cc1	0.8%	36.8	-7.1%	-2.2%	.
Cc1ccc(Cc2ccc(C(=O)NNC(N)=S)o2)cc1	.	.	?	-0.6%	.
O=C1N=C(N2CCOCC2)SC1=C1CCCCC1	-28.5%	-15.8	2µM*	22.7%[38.3 µM]	-3.8
CC(C)(C)C(=O)Cn1c(=N)n(Cc2ccccc2Cl)c2ccccc21	-0.4%	33.1	?	28.2%[38.3 µM]	5.7
CCN(CC)c1ccc(/C=N/N2CCN(Cc3ccccc3)CC2)cc1	.	.	7.94µM*	18.1%	.
O=C(Nc1cnn(Cc2ccc(F)cc2)c1)c1cnccn1	-20.8%	-129.2*	-5.4%	22.0%[38.3 µM]	2.0
N[C@@H]1C(O)OC(CO)C(O)C1O (stereo not given in full)	-3.4%	.	14.3%	4.7%	.
O=C(CCSc1ccc(Cl)cc1)NN=C1CCCCCC1	.	.	11.2µM*	9.7%	.
O=C(c1ccc(F)cc1)N1CCCCC(Sc2nnc3ccccn23)C1=O (stereo not given)	-9.6%	48.4	0.3%	-6.9%[38.3 µM]	-7.8
Cc1cc2c(ncn2C)c(NS(=O)(=O)c2cc(Cl)ccc2Cl)c1C	1.4%	?	9.4%	23.0%[38.3 µM]	-2.4[1.84 µM]
COc1ccc(-c2nc3c(c4c2C[C@H](c2ccccc2)OC4)CN(C(=O)c2cc(I)ccc2F)CC3)c(C)c1	-2.0%	.	1.12µM*	2.6%	.
COc1cccc(-n2nnc3c(=O)n(CC(=O)NCC4CCCO4)cnc32)c1 (stereo not given)	15.8µM*	?	-7.4%	25.6%[38.3 µM]	10.1
CCCn1nc(C(=O)Nc2ccc(S(=O)(=O)Nc3nccs3)cc2)c2ccccc2c1=O	-8.1%	3.3	?	44.4%[38.3 µM]	4.3
CCO[C@@H]1OC(C(=O)N2CCOCC2)=C[C@H](c2coc3ccccc3c2=O)[C@H]1CCCO	.	.	4.8%	0.7%	.
CCCCCc1nc2sc3c(c2c(=O)n1NC(=O)c1ccc([N+](=O)[O-])cc1)CC(C)(C)OC3	-10.5%	?	8.91µM*	14.2%	2.2
O=C(O)C[C@H](NC(=O)CP(=O)(O)O)C(=O)O.[NH-][C@@H]1CCCC[C@@H]1[NH-].[Pt]	2.0%	.	7.8%[13.5 µM]	-0.2%	.
COc1ccc(CC(=O)Nc2cccc(C(=O)Nc3ccccc3C(=O)O)c2)cc1OC	?	?	?	-12.3%	-9.1
CN(C)Cc1ccccc1-c1ccc2ncnc(N3CCOCC3)c2c1	-12.1%	.	-3.4%	9.1%	.
C=CCOC(=O)N[C@@H](c1ccc(Br)cc1)C(C(C)=O)C(C)=O	-10.2%	.	9.9%	0.2%	.
CCc1ccc(-n2nnnc2SCC(=O)NNC(=O)c2ccco2)cc1	-9.5%	124.7	-13.9%	-1.8%[38.3 µM]	4.6
O=C(CSc1ccccn1)N/N=C/C=C/c1ccccc1	20µM*	3.0	6.2%	-1.1%	?
CCOc1ccc(Br)cc1C1C(C(=O)Nc2ccccc2OC)=C(C)Nc2nnnn21 (stereo not given)	.	.	.	.	-2.1
COc1cc(OC)cc(C(=O)Nc2nnc(NC(=S)Nc3ccccc3)s2)c1	-19.7%	-100.0*	22.4µM*	5.0%	.
N#CC1=C(N)C(C#N)(C#N)[C@H](c2ccncc2)[C@H]2CN(C(=O)OCc3ccccc3)CC=C12	-25.0%	-100.0*	-4.1%	3.6%	-3.4
COc1ccc(CCC(=O)NC2=NCCS2)cc1OC	-1.5%	-100.0*	11.9%	-13.8%[38.3 µM]	0.6
CCc1[nH]c(=S)c(C#N)c2c1CCCC2	20µM*	2.0	?	-9.2%	.
O=c1[nH]cnc2scc(C3COc4ccccc4O3)c12 (stereo not given)	-17.3%	-17.9	2.1%	1.4%[38.3 µM]	6.3

High-throughput results as filed in PubChem BioAssay.
